# Laboratory results published in PubChem BioAssay (NCATS).
# Results filed as inconclusive are left out. Where a call stands in place of a potency, no number is given. Activity calls are given as the source filed them. Calls follow the shape of the dose curve; as a rule, active = well fitted cell-killing curve with a large enough effect; inconclusive = small, poorly fitted or top-dose-only effect; inactive = flat fitted curve, though single readings scatter.
# Assay: Cell Viability - NIH 3T3 (AID 541); also: nearly all actives have a fitted effect of over 25% in size
# Conditions: NIH 3T3 cell viability, qHTS; activity change, negative = cytotoxicity: at 92.2 µM (top of the series)
# Text: NIH Chemical Genomics Center [NCGC]
# NIH Molecular Libraries Screening Centers Network [MLSCN]
# National Institutes of Environmental Health Sciences [NIEHS]
# National Toxicology Program [NTP]
# We have developed a 1536-well cell-based assay for quantitative high throughput screening (qHTS) against a number of cell lines to determine in vitro cytotoxicity of small molecules. This particular assay uses the NIH 3T3 fibroblast cell line which is established from NIH Swiss mouse embryo.
# NCGC Assay Protocol Summary:
# The CellTiter-Glo luminescent cell viability assay (Promega) is a homogeneous method to measure the number of viable cells in culture. The end point readout of this assay is based on quantitation of intracellular ATP, an indicator of metabolic activity, using the luciferase reaction. Luciferase catalyzes the oxidation of beetle Luciferin to oxyluciferin and light in the presence of ATP. The luminescent signal is proportional to amount of ATP present.
# Using the CellTiter-Glo luminescent cell viability assay, the amount of cellular ATP was measured in the NIH 3T3 cell line with complete culture medium following compound treatment for 40 hours. The assay was performed in opaque white Kalypsys 1536-well plates. In the screen, tamoxifen and doxorubicin were used as positive controls. Library compounds were measured for their ability to cause acute toxicity in the cell line, as reflected by a decrease in intracellular ATP levels, in a concentration-dependent manner. […] AC50 values were determined from concentration-response data modeled with the standard Hill equation.
# qHTS protocol for CellTiter Glo NIH 3T3 cellular assay
# [Step] [Parameter] [Value] [Description]
# 1. Reagent; 5 uL; 1000 NIH 3T3 cells/well
# 2. Time; 5 hr; 37 °C incubation
# 4. Controls; 23 nL; Tamoxifen 0.34 uM to 100 uM & Doxorubicin 0.02 nM to 100 uM
# 5. Time; 40 hr; 37 °C incubation
# 6. Reagent; 5 uL; CellTiter Glo reagent
# 7. Time; 20 min; Room Temperature
# 8. Detection; Luminescence; Viewlux plate reader
# Keywords: cell viability, cytotoxicity, NIH 3T3 cell line, luminescence, NTPHTS, NTPHTS_NCGC, NIEHS, EPA, DSSTox, MLSMR, MLSCN, NIH Roadmap, qHTS, NCGC
row,SMILES,Potency
1,c1ccc(Nc2ccccc2)cc1,inactive
2,c1ccc(Oc2ccccc2)cc1,inactive
3,O=C(Cl)c1ccccc1[N+](=O)[O-],inactive
4,CC(C)(C)OCC1CO1 (stereo not given),inactive
5,Nc1cccc([N+](=O)[O-])c1,inactive
6,N#CCc1ccccc1[N+](=O)[O-],inactive
7,CSc1ccc(C=O)cc1,inactive
8,OC1CCCC1,inactive
9,Cc1ccc(Br)cc1,inactive
10,C=Cc1ccccc1C=C,inactive
11,OC(CCl)CCl,inactive
12,C=CCCCCCC,inactive
13,NC(=O)/N=N/C(N)=O,inactive
14,CC/C=C1/OC(=O)c2ccccc21,inactive
15,Cc1ccccc1C#N,inactive
16,Cc1cscn1,inactive
17,Cc1ccc(C)c(N)c1,inactive
18,CCCCCCO,inactive
19,Cc1ccc(S(=O)(=O)NC2CCCCC2)cc1,inactive
20,FC(F)(F)c1cccc(Cl)c1,inactive

row,SMILES,Potency
1,Cc1ccc2nc(-c3ccc(N)cc3)sc2c1S(=O)(=O)O,inactive
2,Nc1cccc2c(=O)[nH][nH]c(=O)c12,inactive
3,OC/C(Br)=C(\Br)CO,inactive
4,OCCO,inactive
5,FB(F)F,inactive
6,CCOCC(=O)O,inactive
7,c1ccc2n[nH]nc2c1,inactive
8,CCOc1cccc(N)c1,inactive
9,CC1CCC2CC1C2(C)C (stereo not given),inactive
10,CC(C)C=O,inactive
11,O=C(O)c1cccc([N+](=O)[O-])c1,inactive
12,CC(C=O)Cc1ccc(C(C)(C)C)cc1 (stereo not given),inactive
13,CSCCC=O,inactive
14,COc1ccc(N=[N+]([O-])c2ccc(OC)cc2)cc1,inactive
15,Nc1cc(Cl)c(N)c(Cl)c1,inactive
16,COc1ccc(N)c(OC)c1,inactive
17,Cc1ccc2ccccc2c1[N+](=O)[O-],inactive
18,CC(=O)OC(C)=O,inactive
19,c1ccc2[nH]cnc2c1,inactive
20,C=CC(=O)NC(C)C,inactive
